# PfHsp90 yeast 2: growth inhibition of PfHsp90-expressing yeast, primary screen, antimalarial PfHsp90 inhibitor project, S. cerevisiae, BacTiter-Glo luminescence, single point, set 2; 0.32% of 310,000 active; BacTiter-Glo ATP, 48 h; yeast lacking PDR1 and PDR3 efflux regulators; AID 504621, 2011; inhibition, % at 9.4 µM;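 active = every replicate shows inhibition above about 80%, whatever the replicate mean, limit read from the data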;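 note: 0% = DMSO neutral controls and 100% = 20 µM radicicol positive controls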
# SIRT5 inh: SIRT5 desuccinylase inhibitors, primary screen, biochemical, fluorescence imaging, single point, set 5 | Purified SirT5, succinyl-peptide AMC, trypsin-coupled fluorescence | 1.1% of 330,000 active | inhibition, % at 15 µM | NAD-dependent protein deacylase sirtuin-5, mitochondrial (Homo sapiens), Q9NXA8; in the data active = inhibition above about 15%
# Target sequence (Q9NXA8 whole entry, looked up): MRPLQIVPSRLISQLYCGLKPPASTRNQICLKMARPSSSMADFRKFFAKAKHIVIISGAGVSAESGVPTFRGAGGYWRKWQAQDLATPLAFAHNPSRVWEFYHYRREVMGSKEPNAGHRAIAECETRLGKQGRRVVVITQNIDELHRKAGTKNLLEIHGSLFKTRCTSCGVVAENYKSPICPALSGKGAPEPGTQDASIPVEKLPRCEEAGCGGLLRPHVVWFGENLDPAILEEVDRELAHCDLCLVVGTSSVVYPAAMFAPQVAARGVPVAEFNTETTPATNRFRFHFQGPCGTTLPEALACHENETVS
# NSD2 HMT inh: NSD2 histone methyltransferase inhibitors, primary screen, biochemical, AlphaScreen, single concentration, set 2. Histone-lysine N-methyltransferase NSD2 (Homo sapiens), O96028. NSD2 peptide methylation, 120 min. inhibition, % at 12.5 µM. 0.54% of 310,000 active. AID 743445, 2014; in the data active = inhibition above about 50%
# ARNT-TACC3 inh: disruptors of ARNT/TACC3 protein interaction, primary screen, biochemical, AlphaScreen, single concentration; AlphaScreen His-ARNT PAS-B/GST-TACC3 binding, luminescence; TACC3 fragment carries E629A point mutation; AID 623870, 2012; Transforming acidic coiled-coil-containing protein 3 (Homo sapiens), Q9Y6A5; inhibition, % at 9.99 µM; 0.66% of 390,000 active;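 active = mean inhibition of replicates at least 50% and at least half of replicates each reaching 50%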;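 note: 0% = complete ARNT plus TACC3 wells and 100% = ARNT alone without TACC3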
# Casp6 inh: human caspase-6 inhibitors, primary screen, biochemical, VEID-R110 fluorescence, single point, set 2 | P55212 | purified caspase-6, Z-VEID-R110 cleavage fluorescence | inhibition, % at 12.5 µM | 0.53% of 350,000 active;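 active = mean inhibition across replicates at least about 35%, with every replicate also reaching that limit, limit read from the data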;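 note: 0% = median of neutral control wells and 100% = no fluorescence left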
# Target sequence (P55212 24-179 limits assumed): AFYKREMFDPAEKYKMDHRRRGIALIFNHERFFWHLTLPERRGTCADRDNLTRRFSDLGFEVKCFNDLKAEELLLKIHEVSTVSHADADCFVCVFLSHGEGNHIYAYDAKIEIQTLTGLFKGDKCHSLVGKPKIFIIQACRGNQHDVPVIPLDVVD
# Target sequence (P55212 194-293 limits assumed): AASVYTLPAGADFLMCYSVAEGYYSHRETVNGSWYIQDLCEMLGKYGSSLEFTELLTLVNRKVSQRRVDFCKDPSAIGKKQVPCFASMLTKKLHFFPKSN
# * hit, by the source's call; / = no result given; ! = repeats disagree. Rows were chosen to be rich in hits. Some 2.1% of all compounds tested hit in one or more screens of this group.
SMILES,PfHsp90 yeast 2,SIRT5 inh,NSD2 HMT inh,ARNT-TACC3 inh,Casp6 inh
O=C(C[C@@H]1CC[C@H]2[C@@H](COC[C@@H](O)CN2C(=O)Nc2ccccc2)O1)NCCCN1CCOCC1,/,-2.5,/,0.6,-4.3
C[C@@H]1CN([C@H](C)CO)C(=O)c2cccc(NC(=O)CCCCCC(=O)Nc3ccccc3N)c2O[C@H]1CN(C)Cc1ccc(-c2ccccc2)cc1,/,16.6*,/,-3.5,1.6
COc1ccc(NC(=O)CSc2nnc3ccc(-c4cccnc4)nn23)cc1,/,1.6,0.1,2.3,0.9
CCN1CCS/C1=C/C=C/C1=[N+](CC)CCS1,42.4,/,10.8,-0.1,/
COC(=O)c1sc(N2C(=O)C(=O)/C(=C(/O)c3ccccc3)C2c2ccco2)nc1C (centres undefined),11.5,4.8,3.1,/,36.6*
CC(C)CCN1CCN(Cc2cnc(-c3ccccc3)s2)CC1CCO (centres undefined),-4.8,-6.1,2.7,0.8,-1.6
CC1CC(NC(=O)c2cc3c(=O)n4ccccc4nc3n2C)CC(C)(C)C1 (centres undefined),-8.2,15.0*,-14.7,-9.8,1.1
COc1ccc(NC(=O)N(C)C[C@@H]2Oc3cc(C#CCC(C)C)ccc3S(=O)(=O)N([C@@H](C)CO)C[C@H]2C)cc1,/,30.6*,/,9.5,1.5
CN(C)C(=O)c1cc(C(=O)c2ccc(F)cc2F)c[nH]1,-5.3,-2.7,-4.4,-6.0,-2.4
O=C1Nc2cc(C(=O)NCCN3CCCCCC3)ccc2S/C1=C\c1ccccc1,15.9,0.5,31.4,15.8,99.0*
Cc1ccc(S(=O)(=O)N(C)C[C@@H]2Oc3ccc(NC(=O)Nc4ccc5c(c4)OCO5)cc3C(=O)N([C@H](C)CO)C[C@@H]2C)cc1,/,-2.9,/,5.8,-0.6
COc1ccc(C2=Nn3c(nnc3-c3ccccn3)SC2)cc1OC,/,/,-0.6,82.9*,/
O=S(=O)(c1ccc(Cl)cc1)c1snnc1-c1ccccc1,49.3,/,-2.2,10.4,/
COc1ccc(S(=O)(=O)N[C@H]2CC[C@@H](CC(=O)N3CCc4ccccc4C3)O[C@H]2CO)cc1,/,10.8,/,3.9,-0.5
C[C@@H]1CCCCO[C@H](CN(C)C(=O)c2ccccc2)[C@@H](C)CN([C@@H](C)CO)C(=O)c2cc(NC(=O)c3ccccc3)ccc2O1,/,6.7,/,-13.9,1.8
O=C(Nc1ccc(C(=O)O)cc1)/C(=C\c1ccco1)NC(=O)c1ccc(Br)cc1,/,24.3*,9.8,/,10.2
COCC(=O)NC[C@@H]1N[C@@H](CO)[C@H]1c1ccc(C2=CCCCC2)cc1,/,-0.8,/,1.6,-2.5
COc1ccc(NC(=O)N(C)C[C@@H]2Oc3ccc(NC(=O)Nc4c(C)noc4C)cc3CC(=O)N([C@@H](C)CO)C[C@@H]2C)cc1,/,/,/,2.8,-1.0
CN(C)/C=C1\Oc2ccc3ccccc3c2C1=O,5.6,111.8*,10.7,-2.2,8.7
C[C@@H]1CN([C@H](C)CO)C(=O)c2cc(C#Cc3ccccc3)cnc2O[C@H]1CN(C)C(=O)CN(C)C,/,3.2,/,10.0,-1.7
CCOc1ccc(CN2CCN(C(=O)c3cccc(F)c3)CC2)cc1,-0.4,19.3*,1.7,-4.9,1.3
Cc1ccc(S(=O)(=O)Nc2ccc3c(c2)C(=O)N([C@@H](C)CO)C[C@H](C)[C@@H](CN(C)S(=O)(=O)c2ccccc2)OCCCC[C@@H](C)O3)cc1,/,19.3*,/,9.3,0.4
COc1ccc(/C=C2\C(=O)ON=C2c2ccccc2)cc1,14.5,-4.2,9.6,-0.3,2.0
CCOc1ccc(/C=C/C(=O)OCC(=O)Nc2cccc(S(=O)(=O)N3CCCC3)c2)cc1,13.1,3.3,2.4,0.5,-1.1
O=C(C1CCN(S(=O)(=O)c2cccc3cccnc23)CC1)N1CCN(Cc2ccccc2)CC1,4.8,/,/,5.8,0.7
SMILES,PfHsp90 yeast 2,SIRT5 inh,NSD2 HMT inh,ARNT-TACC3 inh,Casp6 inh
Cc1noc(/C=C/N(C)C)c1S(=O)(=O)N1CCCC(C(=O)NC2CCCCC2)C1 (centres undefined),6.2,3.7,/,-1.2,-3.3
CS(=O)(=O)Nc1ccc2c(c1)[C@@H]1C[C@@H](CC(=O)NC3CCCC3)O[C@H](CO)[C@@H]1O2,/,-2.1,/,-2.2,-0.3
CC(=O)Nc1ccc(S(=O)(=O)/N=C2\C(=O)c3ccccc3C([O-])=C2n2cc[n+](-c3ccccn3)c2)cc1,-0.9,2.6,46.0,8.8,68.3*
COc1ccc(C(=O)Nc2c(F)c(F)c(F)c(F)c2F)cc1OC,/,0.0,/,/,3.2
O=C(CNC(=O)C1COc2ccccc2O1)N/N=C/c1ccc(O)cc1O (centres undefined),1.8,/,-7.3,93.9*,-10.8
Cc1ccc(S(=O)(=O)N(C)C[C@@H]2OCCCC[C@@H](C)Oc3ccc(NS(=O)(=O)c4ccccc4)cc3C(=O)N([C@@H](C)CO)C[C@@H]2C)cc1,/,20.6*,/,-0.7,1.6
N#Cc1c(NC(=O)/C=C/c2ccco2)sc2c1CCCC2,-90.3,-2.5,36.5,6.6,-3.3
COc1ccc(-n2c(O)c(C=NC3CC3)c(=O)[nH]c2=O)cc1,12.7,/,0.1,-3.9,/
COC(=O)[C@H](Cc1c[nH]c2ccccc12)NCc1cccc(B(O)O)c1,-15.4,26.2*,/,1.8,1.3
CN(C)CC(=O)Nc1ccc2c(c1)[C@@H]1C[C@@H](CC(=O)N3CCOCC3)O[C@H](CO)[C@@H]1O2,/,/,/,-1.1,/
COc1ccc(NC(=O)N(C)C[C@H]2Oc3c(NC(=O)Nc4ccc(F)cc4)cccc3C(=O)N([C@H](C)CO)C[C@@H]2C)cc1,/,-0.3,/,0.9,1.1
O=C(O)CN1C(=O)/C(=C\c2cc(Br)ccc2OCc2ccc(Cl)cc2Cl)SC1=S,-6.4,5.6,3.5,0.5,85.7*
COc1ccccc1NC(=O)N1CCCCN2[C@@H](CO)[C@@H](c3ccc(C#CC4CCCC4)cc3)[C@@H]2C1,/,0.3,/,42.7,1.4
CC(NC(=O)COc1ccc([N+](=O)[O-])cc1)c1ccccc1 (centres undefined),-11.9,4.2,-1.9,/,3.6
COc1ccccc1CNC(=O)C[C@@H]1CC[C@@H]2[C@H](COC[C@H](O)CN2Cc2cccc(-c3ccncc3)c2)O1,/,-0.4,/,-1.5,-1.3
NCCc1cnc[nH]1,-20.4,-2.5,/,73.2*!,-46.5
CCOCCCNC(=O)/C(C#N)=C/c1cc(C)c(O)c(C)c1,12.8,23.3*,-0.5,-1.2,-0.3
CCOC(=O)c1c(C)[nH]c(C)c1C(=O)COC(=O)c1cc(OC)c(OC)cc1OC,-27.1,18.9*,4.1,3.0,-0.6
COc1ccc(C2c3ccc(O)cc3Oc3ncn4nc(-c5ccccn5)nc4c32)cc1OC (centres undefined),15.7,-1.1,0.7,59.0*,-2.6
CCOc1ccccc1-n1c(SCC(N)=O)nnc1-c1ccc(O)cc1,-14.2,/,1.2,53.9*,/
Cc1nc(-c2cccc(NS(=O)(=O)c3ccccc3)c2)cs1,-7.0,/,1.7,0.5,/
CC(C)(C)c1ccc(C(=O)Nc2ccc(S(=O)(=O)Nc3cnc4ccccc4n3)cc2)cc1,-17.1,-0.7,20.3,-31.7,60.5*

# Screening results (PubChem BioAssay)
